Several values for one entry are separate records, joined by “and”; a condition that tells them apart may be missing. Equal values may be shown once. Out of some 350,000 compounds screened, about 990 (0.28%) were called active. Inconclusive results (about 2%) are left out. The call rests on the fitted dose curve; in most records, active means well fitted inhibition curve with a large enough effect; inconclusive means small, poorly fitted or top-dose-only effect; inactive means no such curve, though single readings can be large or run the other way. The list comes from a sample in which actives are over-represented; it also holds similar structures and randomly drawn compounds. A call without a number means that no potency is given here. Some compounds were tested as several samples or in several runs, with calls that do not always agree.
biological target: Tyrosyl-DNA phosphodiesterase 1 (Homo sapiens) (UniProt Q9NUW8); test: qHTS Assay for Inhibitors of Tyrosyl-DNA Phosphodiesterase (TDP1); settings: recombinant TDP1, AlphaScreen DNA substrate cleavage; series mostly up to 130 µM; further: nearly all actives have a fitted effect of over 40% in size
Sequence (Q9NUW8 whole entry, looked up): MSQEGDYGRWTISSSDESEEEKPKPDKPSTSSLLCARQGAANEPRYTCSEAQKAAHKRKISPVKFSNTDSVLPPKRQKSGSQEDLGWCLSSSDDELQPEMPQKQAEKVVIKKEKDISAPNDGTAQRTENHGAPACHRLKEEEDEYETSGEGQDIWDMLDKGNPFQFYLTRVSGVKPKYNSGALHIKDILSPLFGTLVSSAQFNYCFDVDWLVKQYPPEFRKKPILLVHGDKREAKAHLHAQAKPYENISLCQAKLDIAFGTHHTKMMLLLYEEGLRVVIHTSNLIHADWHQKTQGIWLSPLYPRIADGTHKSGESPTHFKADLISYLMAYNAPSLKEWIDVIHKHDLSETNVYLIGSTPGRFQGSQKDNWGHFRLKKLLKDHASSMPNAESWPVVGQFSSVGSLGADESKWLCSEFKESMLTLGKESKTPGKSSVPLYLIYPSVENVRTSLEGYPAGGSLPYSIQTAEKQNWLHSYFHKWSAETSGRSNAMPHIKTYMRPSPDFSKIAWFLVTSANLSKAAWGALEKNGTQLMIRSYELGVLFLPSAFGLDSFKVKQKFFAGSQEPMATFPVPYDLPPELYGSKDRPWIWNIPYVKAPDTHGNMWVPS
Procedure, shortened: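 Tdp1 1 nM final; 15 min RT w/ cpd; substrate 15 nM, 5 min; beads 10 ug/ml, 10 min; AlphaScreen read. Neg ctrl: no enzyme.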
Potency means the concentration at half of the fitted maximal effect.

Row | SMILES | Potency
1 | COc1cccc(C(=O)NC2CCN(C#N)CC2)c1 | inactive
2 | O=C(Nc1cccc2cccnc12)C(F)(F)F | inactive
3 | O=C1N/C(=C/c2cccn2-c2ccccc2)C(=O)N1c1cccc(Cl)c1 | inactive
4 | Cc1cc(CN(C)C(=O)c2cc(COc3ccc(C)c(C)c3)on2)n[nH]1 | inactive
5 | CC(O)c1nc2ccccc2n1Cc1ccc([N+](=O)[O-])cc1 (centres undefined) | inactive
6 | Oc1c(C(c2ccc(F)cc2)N2CCN(Cc3ccccc3)CC2)sc2nc(-c3ccco3)nn12 (centres undefined) | inactive
7 | COC(=O)c1cc(NC(=O)C2C3C=CC(C3)C2C(=O)O)cc(C(=O)OC)c1 (centres undefined) | inactive
8 | Cc1ccccc1Nc1nc(-c2cccnc2)cs1 | 100 µM (active)
9 | Cc1cccc(Nc2nc(-c3ccccc3)cs2)n1 | inactive
10 | CC(C)c1ccc(NC(=O)c2ccc(Cn3nc(N4CCN(c5ccccc5)CC4)ccc3=O)o2)cc1 | inactive
11 | O=C1c2ccccc2C(=O)N1c1ccc(S(=O)(=O)N2CCOCC2)c2ccccc12 | inactive
12 | CCOC(=O)c1ccc(NC(=O)c2c(NCc3cccs3)sc3c2CCCC3)cc1 | inactive
13 | Cc1cnc(NC(=O)CSc2nnc(C)s2)s1 | inactive
14 | CCN(CCCNC(=O)c1ccc(Sc2ccc(C)cc2)c(NC(C)=O)c1)c1cccc(C)c1 | inactive
15 | COc1ccccc1NC(=O)C(=O)c1cc(C)n(-c2ccccc2F)c1C | inactive
16 | CCCCNc1ccc(-c2nc(-c3ccncc3)no2)cc1[N+](=O)[O-] | inactive
17 | Cc1ccnc2nc(C(=O)OCC(=O)N(CC(C)C)CC(C)C)nn12 | inactive
18 | Cc1ccc(C(=O)O)cc1-c1ccc(/C=C2\SC(=O)N(CC(=O)Nc3ccc4c(c3)OCO4)C2=O)o1 | 10 µM (active)
19 | O=C(CCNC(=O)c1ccccc1)NN=Cc1ccc(Br)o1 | 14.1 µM (active)
20 | CCSc1nnc(NC(=O)c2cc(=O)c3cc(C)c(C)cc3o2)s1 | inactive
21 | O=C(O)CCC(=O)N(Cc1cccs1)Cc1cccs1 | 70.8 µM (active)
22 | CCC(=O)Nc1cccc(-c2nc3cc(C)ccc3o2)c1 | inactive
23 | CCc1nc(-c2cc(S(=O)(=O)N3CCN(c4ccc(OC)cc4)CC3)ccc2OC)no1 | inactive
24 | CCN1CCN(C(c2ccc(C)cc2)c2c(O)cc(C)n(Cc3ccco3)c2=O)CC1 (centres undefined) | inactive
25 | CC(=O)c1ccc(S(=O)(=O)N(C)CCCC(=O)N(C)Cc2ccccc2F)cc1 | 79.4 µM (active)

Row | SMILES | Potency
26 | CC1(C)CCc2cc(S(=O)(=O)N3CCN(c4nc(-c5cccs5)nc5ccccc45)CC3)ccc2O1 | inactive
27 | COc1ccc(Nc2cc(C(=O)NCCCN(C)c3ccccc3)c3ccccc3n2)c(OC)c1 | inactive
28 | CCOC(=O)C1=C(C)N=C2c3ccccc3C(=O)C2C1c1ccc(Br)cc1 (centres undefined) | inactive
29 | O=C(COc1ccccc1Cl)Nc1ccc2nc(SCC(=O)N3CCCC3)sc2c1 | inactive
30 | COc1ccc(-c2nn(-c3ccccc3)cc2/C=C2/SC(=S)N(CCCC(=O)O)C2=O)c(C)c1 | 39.8 µM (active)
31 | Cc1ccccc1NC(=O)CN1C(=O)N/C(=C\c2cccn2-c2cccc(C(=O)O)c2)C1=O | 1.41 µM (active)
32 | Cc1ccc(OCc2cc(C(=O)N(C)CCc3ccccc3)no2)cc1C | 50.1 µM (active)
33 | COc1ccc(CCc2nc(-c3cccs3)no2)cc1 | 89.1 µM (active)
34 | Cc1ccc(NC(=O)CSc2nc(CSc3ccc(C)cc3)cc(=O)[nH]2)cc1 | inactive
35 | Cc1ccc(C(=O)COC(=O)C(Cc2c[nH]c3ccccc23)NC(=O)c2ccc(Br)cc2)cc1 (centres undefined) | inactive
36 | COc1cccc(-n2c(N)cc(=O)nc2SCC(=O)Nc2cc(C)on2)c1 | inactive
37 | OCCNc1ncnc2oc(-c3ccco3)c(-c3ccco3)c12 | inactive
38 | Cc1nn(C)cc1N1C(=O)c2cccc3c(N)ccc(c23)C1=O | inactive
39 | COC(=O)c1ccc(NC(=O)c2cnn(-c3ccc(Cl)cc3)c2C2CCN(C(=O)OC(C)(C)C)CC2)cc1 | inactive
40 | Cc1ccc(-c2nnc3ccc(SCC(N)=O)nn23)cc1 | inactive
41 | Cc1ccc(C2C=C(c3ccc(Cl)cc3)Nc3nc(NC(=O)CCC(=O)O)nn32)cc1 (centres undefined) | inactive
42 | CCN1CCN(c2cc(C)c3cc(NC(=O)c4cc(Cl)ccc4OC)ccc3n2)CC1 | inactive
43 | CC(=O)Nc1cccc(NC(=O)CSc2nccn2Cc2ccc3c(c2)OCO3)c1 | inactive
44 | Cc1cc(=O)oc2cc(OC(C)C(=O)NCCc3ccc(S(N)(=O)=O)cc3)ccc12 (centres undefined) | inactive
45 | O=C(CCCCCNC(=O)c1ccccc1)N/N=C/c1ccccc1 | inactive
46 | Cc1cc(C)c2nc(-c3ccco3)cc(C(=O)O)c2c1 | 3.55 µM (active)
47 | CCOC(=O)Cn1c(=O)n(-c2ccccc2OC)c2nc(-c3cccc(F)c3)nc(C(N)=O)c21 | inactive
48 | Cc1ccccc1NC(=O)CSc1nc2ccc(Nc3nc(N4CCOCC4)nc(N4CCOCC4)n3)cc2s1 | inactive
49 | Cc1nnc(SCC2=C(C(=O)O)N3C(=O)C(NC(=O)Cn4nc(C)c(Cl)c4C)C3SC2)s1 (centres undefined) | inactive
50 | CC(C)NC(=O)C(=O)N/N=C/c1ccco1 | inactive

Row | SMILES | Potency
51 | O=C(CCNC(=O)c1ccccc1Cl)NN=Cc1ccco1 | inactive
52 | Cc1ccc(S(=O)(=O)NC(N)=NCCC[C@@H](NC(=O)CNC(=O)c2ccccc2)C(=O)Nc2cc(C(F)(F)F)ccc2Cl)cc1 | inactive
53 | O=C1CC(c2ccccc2)CC2=C1C(c1ccco1)n1nc(C(F)(F)F)nc1N2 (centres undefined) | inactive
54 | O=C(COC(=O)CCC(=O)c1cccs1)NCc1ccco1 | 22.4 µM (active)
55 | O=C(NCCCO)C(=O)Nc1c2c(nn1-c1ccccc1)CSC2 | inactive
56 | CNS(=O)(=O)c1cccc(C(=O)OCC(=O)N2c3ccccc3NC(=O)C2(C)C)c1 | 31.6 µM (active)
57 | COc1ccc(C2Nc3ccc(NC(=O)COC(C)=O)cc3C(=O)N2Cc2ccccc2)cc1COc1ccc(NC(C)=O)cc1 (centres undefined) | inactive
58 | Cc1ccc(-c2nc3ccccn3c2Nc2ccc(F)cc2)o1 | inactive
59 | O=C(CNC(=O)c1ccc(Cl)cc1Cl)OC(C(=O)Nc1cc(C(F)(F)F)ccc1Cl)c1ccccc1 (centres undefined) | inactive
60 | COc1ccc(-c2nc3sc(CCNC(=O)C(C)(C)C)c(C)n3n2)cc1 | inactive
61 | COc1ccc(C(=O)Nc2cccc(C(=O)OCc3cc(=O)n4c5c(sc4n3)CCCC5)c2)cc1 | inactive
62 | NC(=O)CSc1nnc(NC(=O)c2ccc3ccccc3c2)s1 | inactive
63 | COc1cccc(NC(=O)c2ccc3nc(CCc4ccccc4)oc3c2)c1 | inactive
64 | Cc1cccc(N2CCN(S(=O)(=O)c3ccc4[nH]c(=O)c(=O)[nH]c4c3)CC2C)c1 (centres undefined) | 35.5 µM (active)
65 | Cc1ccc2nc(-c3ccncc3)cc(C(=O)Nc3ccc(OC(F)F)cc3)c2c1 | 50.1 µM (active)
66 | O=S(=O)(c1ccc2c(c1)OCCCO2)N1CCN(S(=O)(=O)c2c(F)cccc2F)CC1 | inactive
67 | CCCC(=O)N1CCN(c2nc3c(OC)ccc(C)c3s2)CC1 | inactive
68 | COC(=O)c1ccccc1NC(=O)c1ccc(C#N)cc1 | inactive
69 | O=C(CCC1CCCN(C(=O)c2ccc(F)c(F)c2)C1)N1CCN(c2ccccn2)CC1 (centres undefined) | inactive
70 | CC(=O)NS(=O)(=O)c1ccc(NC(=O)C2C3C=CC(C3)C2C(=O)O)cc1 (centres undefined) | 79.4 µM (active)
71 | Cc1nn(-c2ccc(N3CCCCC3)nn2)c(C)c1CCC(=O)NCc1ccc(F)cc1 | inactive
72 | COc1ccc(Cc2nc3ccc(C(=O)NCc4ccccc4Cl)cc3o2)cc1 | inactive
73 | COc1ccc(C2Nc3ccccc3C(=O)N2Cc2ccccc2)cc1COc1ccc(C(N)=O)cc1 (centres undefined) | inactive
74 | Cc1ccc2nc(-c3ccc(O)cc3)c(Nc3ccc4c(c3)OCO4)n2c1 | inactive
75 | CC(=O)NC(c1cccs1)c1cc(Cl)c2cccnc2c1O (centres undefined) | inactive

Row | SMILES | Potency
76 | Cn1c(COc2ccccc2C(C)(C)C)nc2ccccc21 | inactive
77 | Cc1cc(C(=O)OCC(=O)N2c3ccccc3NC(=O)C2(C)C)c(C)n1-c1ccccc1 | inactive
78 | CCc1ccc(CNC(=O)CCc2nc(-c3cccs3)no2)cc1 | inactive
79 | COc1cc(C(=O)NCCc2csc3nc(-c4ccccc4C)nn23)cc(OC)c1OC | inactive
80 | COc1ccc(S(=O)(=O)Nc2cccc3cccnc23)c(N)c1 | inactive
81 | COc1ccc(CCn2c3c(c(=O)[nH]c2=S)CN(C(C)C)CN3)cc1OC | inactive
82 | N#CN1CCC(NS(=O)(=O)c2cccc(F)c2)C1 (centres undefined) | inactive
83 | OC[C@@H]1O[C@H](n2cnc3c(SCc4ccccc4)ncnc32)[C@H](O)[C@H]1O | inactive
84 | Cc1cccc(N2CCN(C(=O)c3ccc4c(c3)CCN4S(=O)(=O)c3ccccc3)CC2)c1C | inactive
85 | CCOC(=O)C1=NOC(Cn2cc(C(C)=O)c(=O)[nH]c2=O)C1 (centres undefined) | inactive
86 | N#Cc1nc(Nc2cccc(Cl)c2)nc(NC2CCCC2)n1 | inactive
87 | COc1ccc(C(=O)CSc2c(C(C)C)cnc3c2c(=O)n(C)c(=O)n3C)cc1 | inactive
88 | Fc1ccccc1Oc1ncnc2c1oc1ccccc12 | inactive
89 | CO[C@@]12[C@@H](COC(N)=O)C3=C(C(=O)C(C)=C(N)C3=O)N1C[C@@H]1N[C@@H]12 | 35.5 µM (active)
90 | CC(Nc1ncnc2ccc(-c3ccc4c(c3)OCO4)cc12)c1ccco1 (centres undefined) | inactive
91 | Cc1cccc(NC(=O)CN2C(=O)c3ccccc3C2=O)c1C | inactive
92 | O=C(NCc1ccc2c(c1)CCN2C(=O)c1ccccc1)Nc1cc(F)ccc1F | inactive
93 | Cc1ccc(C(=O)NC2CCN(C#N)CC2)cc1 | inactive
94 | O=[N+]([O-])c1ccc(S(=O)(=O)N2CCN(c3nc(-c4ccccc4)nc4ccccc34)CC2)cc1 | inactive
95 | COc1ccc(C(=O)NCc2cn3ccccc3n2)cc1 | inactive
96 | CCCCCC(=O)Nc1ccc(S(=O)(=O)Nc2ccc(Cl)nn2)cc1 | inactive
97 | CO/N=C(\C(=O)N[C@@H]1C(=O)N2C(C(=O)O)=C(COC(C)=O)CS[C@H]12)c1csc(N)n1 (stereo in doubt) | inactive and 10 µM (active) and 20 µM (active)
98 | Cc1cccc(N2CCN(C(=O)c3cccc(S(=O)(=O)N4CCc5ccccc5C4)c3)CC2C)c1 (centres undefined) | inactive
99 | O=C(COC(=O)c1cccs1)NCc1cccs1 | inactive
